# Source: PubChem BioAssay
# Records with an inconclusive call do not appear. Active and inactive are the calls of the source. Unless noted, no cut-off is given here; in the data, nearly all actives have AC50 up to about 30 µM.
# How the values were obtained:
# [1] = P. berghei load reduction in hepatocytes – cell-based, HepG2, luciferase luminescence, HepG2 viability, primary screen (AID 624349; in the data active = parasite load remaining mostly below about 12%, no sharp cut-off; inactive = mostly above about 10%;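 note: 100% = mean of DMSO negative control wells on the same plate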); details: P. berghei liver stage in HepG2, luciferase luminescence, concentration not given here; parasite load remaining: stronger effect = lower value; viability: measured here: HepG2 viability without parasites
# [2] = viability loss in pontine glioma line – cell-based, SU-DIPG-XIII, MIPE4.0, CellTiter-Glo, qHTS, dose response (AID 1347061; cut-off not given, nearly all actives have AC50 up to about 37 µM;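 note: cells exposed to compound for 48 hours before readout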); details: CellTiter-Glo ATP luminescence
# [3] = viability loss in pontine glioma line – cell-based, JHH-DIPG-1, MIPE4.0, CellTiter-Glo, qHTS, dose response (AID 1347062; cut-off not given, nearly all actives have AC50 up to about 27 µM;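 for AC50: cells exposed to compound for two days before readout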); details: JHH-DIPG-1 viability, CellTiter-Glo ATP luminescence
# [4] = viability loss in pontine glioma line – cell-based, SU-DIPG-IV, MIPE4.0, CellTiter-Glo, qHTS, dose response (AID 1347063); details: CellTiter-Glo ATP luminescence;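 note: compound exposure lasted 48 hours before the viability readout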
# [5] = viability loss in pontine glioma line – cell-based, SU-DIPG-XIII, MIPE5.0, CellTiter-Glo, qHTS, dose response (AID 1347064; cut-off not given, nearly all actives have AC50 up to about 23 µM;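 for AC50: cells exposed to compound for 48 hours before the viability read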); details: CellTiter-Glo ATP luminescence
# [6] = viability loss in pontine glioma line – cell-based, SU-DIPG-XXV, MIPE5.0, CellTiter-Glo, qHTS, dose response (AID 1347065; cut-off not given, nearly all actives have AC50 up to about 26 µM;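 note: cells exposed to compound for 48 hours before ATP readout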); details: CellTiter-Glo ATP luminescence
# [7] = growth inhibition of DIPG cells – cell-based, MIPE4.0 library, CellTiter-Glo luminescence, qHTS (AID 1347066); details: SU-DIPG-VI viability, CellTiter-Glo ATP luminescence;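 note: cells exposed to compound for 48 hours before readout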
# [8] = JHH-DIPG-1 glioma cell viability, MIPE5.0 library, CellTiter-Glo luminescence, qHTS (AID 1347067; cut-off not given, nearly all actives have AC50 up to about 26 µM;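 note: cells exposed to compound for 48 hours before readout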); details: JHH-DIPG-1 glioma viability, CellTiter-Glo ATP luminescence
# [9] = growth inhibition of DIPG cells – cell-based, MIPE5.0 library, qHTS (AID 1347068; cut-off not given, nearly all actives have IC50 up to about 30 µM;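 for IC50: cells exposed to compound for 48 hours before viability readout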); details: SU-DIPG-XXV viability
# [10] = tested on: Hepatitis C virus NS3 helicase; experiment: blockers of NS3h binding to ssDNA – biochemical, fluorescence polarization, LOPAC1280 library, primary screen (AID 687035; in the data active = inhibition above about 37%); details: Purified HCV NS3 helicase, Cy5-dT15 ssDNA binding fluorescence polarization; stronger effect = higher value; concentration not given here
# [11] = compounds altering Cy5-DNA-NS3h complex signal – biochemical, LOPAC1280, artefact control for HCV NS3 helicase inhibitor project (AID 687037; call rule not given here); details: Cy5-DNA-NS3h complex fluorescence interference counterscreen
# [12] = viability loss with induced miR-34 in A549 – imaging, A549 dox-inducible miR-34, nuclei and caspase counts, primary screen (AID 1347080;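 active = compounds whose cell count with miR-34 switched on is under 0.7 times the count with it off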); details: A549 miR-34 inducible, Hoechst nuclei count, 48 h
# [13] = blockers of cellular phospholipid synthesis – cell-based, LOPAC library, screen 4, primary screen (AID 1347384; call rule not given here); details: animal cells, phospholipid biosynthesis inhibition screen; at 10 µM
# [14] = galactose survival enhancers in mitochondrial complex I cybrids – cell-based, galactose medium, ATP luminescence, primary screen (AID 1645843;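 active = z-score of at least 1.8 in each of two replicates, scored against plate mean and spread of sample wells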;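 note: positive z means more ATP and so rescue of galactose-driven cybrid death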); details: complex I mutant cybrid cells, 72 h, stronger effect = higher value
# [15] = viability loss in pontine glioma line – cell-based, SU-DIPG-XVII, MIPE5.0, CellTiter-Glo, qHTS, dose response (AID 1347060; cut-off not given, nearly all actives have AC50 up to about 26 µM); details: CellTiter-Glo ATP luminescence
# [16] = MELAS cybrid and Rieske KO viability enhancers – cell-based, MELAS cybrids, Rieske KO mouse fibroblasts, CellTiter-Glo, primary screen (AID 1508586;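 active = mean z-score across replicates of 1.96 or higher in either the MELAS or the Rieske mutant cell line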;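 note: z relative to plate mean and SD of compound and empty wells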); details: low glucose
# [17] = liver-stage malaria parasite load reduction – cell-based, known kinase inhibitor set, luminescence, hepatoma host viability (AID 624392; call rule not given here;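 note: infected cells incubated roughly two days before readout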); details: Plasmodium liver stage in hepatoma cells, luciferase luminescence, concentration not given here; liver cell % of control: measured here: host liver cell viability; parasite % of control: stronger effect = lower value
# [18] = stronger effect = lower value, cell number ratio, induced over uninduced
# [19] = measured here: relative caspase fold change +Dox/-Dox
# [20] = measured here: total cells with miR-34 induction, stronger effect = lower value
# [21] = measured here: total cells without miR-34 induction
structure (smiles),measurement,setting,value
c1cc(-c2cnn3cc(-c4ccc(OCCN5CCCCC5)cc4)cnc23)ccn1,parasite load remaining,[1],40.1% (inactive)
same,viability,[1],103%
same,AC50,[2],23.5 µM (active)
same,AC50,[3],10.5 µM (active)
same,AC50,[4],10.5 µM (active)
same,AC50,[5],13.2 µM (active)
same,AC50,[6],11.8 µM (active)
same,AC50,[7],23.5 µM (active)
same,AC50,[8],14.8 µM (active)
same,IC50,[9],11.8 µM (active)
O=C(O)c1ccc(-c2cc3cccnc3c(-c3ccc4nonc4c3)n2)cc1,outcome,[2],inactive
same,AC50,[3],20.9 µM (active)
same,AC50,[4],26.4 µM (active)
CCN(CC)CCn1c(=O)c(Cc2ccc(OC)cc2)nc2ccccc21,inhibition,[10],0% (inactive)
same,fluorescence ratio (interference),[11],1 (inactive)
same,outcome,[2],inactive
same,outcome,[3],inactive
same,outcome,[4],inactive
same,outcome,[5],inactive
same,outcome,[6],inactive
same,outcome,[7],inactive
same,outcome,[8],inactive
same,outcome,[9],inactive
same,fold change,[12]; [18],0.991 (inactive)
same,fold change,[12]; [19],1.5
same,cell count,[12]; [20],9100
same,cell count,[12]; [21],9170
same,outcome,[13],inactive
same,z-score,[14],-0.075 (inactive)
COc1cc(OC)c2c(=O)[nH]c(-c3cc(C)c(OCCO)c(C)c3)nc2c1,outcome,[15],inactive
same,outcome,[9],inactive
same,fold change,[12]; [18],0.96 (inactive)
same,fold change,[12]; [19],0.714
same,cell count,[12]; [20],7650
same,cell count,[12]; [21],7970
same,z-score,"[16]; MELAS cybrid survival, CellTiter-Glo 48 h, stronger effect = higher value",-0.573 (inactive)
same,z-score,"[16]; Rieske KO mouse fibroblast survival, CellTiter-Glo 72 h",-1.26
CCCCN1CCC(CNC(=O)c2c3n(c4ccccc24)CCCO3)CC1,AC50,[2],6.62 µM (active)
same,outcome,[3],inactive
same,AC50,[4],16.6 µM (active)
CCNc1cc(NC2CCC(O)CC2)nc(Nc2ccc3c(ccn3Cc3ccccc3)c2)n1 (stereo not drawn),liver cell % of control,[17],83.4%
same,parasite % of control,[17],33.8% (inactive)
same,outcome,[2],inactive
same,AC50,[3],26.4 µM (active)
same,AC50,[4],18.7 µM (active)
same,AC50,[5],23.5 µM (active)
same,AC50,[6],16.6 µM (active)
same,AC50,[8],23.5 µM (active)
